Assay results as given in PubChem BioAssay (Tox21).
Inconclusive results are not listed. Entries that show only a call come without a potency. The source made the active and inactive calls. Unless noted, calls follow the shape of the dose curve; as a rule, active = well fitted curve in the direction sought with a large enough effect in the repeat runs; inconclusive = weak or mixed curves; inactive = no such curve, though single readings can be large; an effect the other way counts as inactive or inconclusive.

How the values were obtained:
[1] = qHTS assay for small molecules that induce genotoxicity in human embryonic kidney cells expressing luciferase-tagged ATAD5 (AID 651632); also: nearly all actives have a fitted effect of over 15% in size
Method in brief: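 A rise in luciferase signal from ATAD5-tagged HEK293T cells marks genetic stress. Cells were exposed to compounds for 16 hr at 37C, 5% CO2, then luciferase was quantified after a 30 min room-temperature incubation with Amplite.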

[2] = qHTS assay for small molecule agonists of the p53 signaling pathway - cell viability (AID 651633; calls by dose curve;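 also: p53RE-bla HCT reporter cells with a stable beta-lactamase p53 reporter; series mostly up to about 83 µM; nearly all actives have a fitted effect of over 30% in size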)
Method in brief: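 p53RE-bla cells, seeded at 4,000 per well and rested 5 h at 37 C/5% CO2, received compounds in DMSO for 16 h at 37 C. CellTiter-Glo was then added, and luminescence was read after 30 min at room temperature to gauge cytotoxicity.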

[3] = qHTS assay for small molecules that induce genotoxicity in human embryonic kidney cells expressing luciferase-tagged ATAD5 - cell viability (AID 651634; calls by dose curve; also: nearly all actives have a fitted effect of over 25% in size)
Method in brief: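 Cytotoxicity counter-readout: after 15.5 hr compound treatment at 37C, live-cell protease activity in ATAD5-luciferase HEK293T cells measured by CellTiter-Fluor fluorescence, 30 min development at 37C.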

[4] = qHTS assay to test for compound auto fluorescence at 590 nm (red) in HepG2 cells (AID 720674)
Method in brief: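 Intrinsic compound fluorescence in the red window (Ex/Em 540/590 nm) is measured in attached HepG2 cells exposed for 1 hr, DMSO vehicle as baseline, benchmarked to Rose Bengal sodium.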

[5] = qHTS assay to test for compound auto fluorescence at 535 nm (green) in HepG2 cells (AID 720675)
[6] = qHTS assay to test for compound auto fluorescence at 460 nm (blue) in HEK293 cells (AID 720678)
Method in brief: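 Blue-channel (Ex/Em 405/460 nm) intensity measured in HEK293 cultures after overnight compound exposure at 37C; signal expressed relative to triamterene. Cells plated 2,000 per well in 10% dialyzed FBS medium and allowed 4-5 hr to attach.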

[7] = qHTS assay to test for compound auto fluorescence at 590 nm (red) in HEK293 cells (AID 720679)
Method in brief: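 Red-channel autofluorescence (Ex/Em 540/590 nm; Rose Bengal sodium reference) was measured after overnight 37C, 5% CO2 exposure of attached HEK293 cells, 2,000 per well in medium with 10% dialyzed FBS.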

[8] = qHTS assay to test for compound auto fluorescence at 535 nm (green) in HEK293 cells (AID 720680)
[9] = qHTS assay to test for compound auto fluorescence at 460 nm (blue) in HEK293 cell free culture (AID 720681)
Method in brief: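 Test compounds were pinned into cell-free culture medium (DMEM with 10% FBS) and fluorescence was read directly at Ex/Em 405/460 nm. Signals were expressed as fluorescence equivalents of triamterene, with DMSO vehicle as control.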

[10] = qHTS assay to test for compound auto fluorescence at 590 nm (red) in HEK293 cell free culture (AID 720683)
Method in brief: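 Tox21 10K library compounds were pinned into cell-free DMEM with 10% FBS and fluorescence was read at excitation 540 nm. Activity is expressed as Rose Bengal sodium equivalency.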

[11] = qHTS assay to test for compound auto fluorescence at 590 nm (red) in HepG2 cell free culture (AID 720684)
Method in brief: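 Ex 540 / Em 590 nm read of compound in cell-free MEM (10% FBS). Rose Bengal sodium reference.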

[12] = qHTS assay to test for compound auto fluorescence at 460 nm (blue) in HepG2 cell free culture (AID 720685)
Method in brief: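 Cell-free plates of MEM plus 10% FBS received 23 nL compound or DMSO vehicle; blue-channel (405/460 nm) intensity scored against triamterene as reference fluorophore.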

[13] = qHTS assay to test for compound auto fluorescence at 535 nm (green) in HepG2 cell free culture (AID 720686)
[14] = qHTS assay to test for compound auto fluorescence at 460 nm (blue) in HepG2 cells (AID 720687)
Method in brief: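 Cells (2,000/well in MEM with 10% FBS) attached overnight at 37 C, then were exposed to compound or DMSO for 1 hr at 37 C, 5% CO2. Fluorescence read at Ex/Em 405/460 nm, expressed as triamterene-equivalent signal.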

[15] = target: Glucocorticoid receptor (Homo sapiens) (UniProt P04150); test: qHTS assay to identify small molecule agonists of the glucocorticoid receptor (GR) signaling pathway (AID 720691; active = well fitted activation curve with a large enough effect in the signal ratio in the repeat runs, not every such curve was filed as active; the % refers to the signal ratio)
Sequence of Glucocorticoid receptor (Homo sapiens) (P04150 whole entry, looked up): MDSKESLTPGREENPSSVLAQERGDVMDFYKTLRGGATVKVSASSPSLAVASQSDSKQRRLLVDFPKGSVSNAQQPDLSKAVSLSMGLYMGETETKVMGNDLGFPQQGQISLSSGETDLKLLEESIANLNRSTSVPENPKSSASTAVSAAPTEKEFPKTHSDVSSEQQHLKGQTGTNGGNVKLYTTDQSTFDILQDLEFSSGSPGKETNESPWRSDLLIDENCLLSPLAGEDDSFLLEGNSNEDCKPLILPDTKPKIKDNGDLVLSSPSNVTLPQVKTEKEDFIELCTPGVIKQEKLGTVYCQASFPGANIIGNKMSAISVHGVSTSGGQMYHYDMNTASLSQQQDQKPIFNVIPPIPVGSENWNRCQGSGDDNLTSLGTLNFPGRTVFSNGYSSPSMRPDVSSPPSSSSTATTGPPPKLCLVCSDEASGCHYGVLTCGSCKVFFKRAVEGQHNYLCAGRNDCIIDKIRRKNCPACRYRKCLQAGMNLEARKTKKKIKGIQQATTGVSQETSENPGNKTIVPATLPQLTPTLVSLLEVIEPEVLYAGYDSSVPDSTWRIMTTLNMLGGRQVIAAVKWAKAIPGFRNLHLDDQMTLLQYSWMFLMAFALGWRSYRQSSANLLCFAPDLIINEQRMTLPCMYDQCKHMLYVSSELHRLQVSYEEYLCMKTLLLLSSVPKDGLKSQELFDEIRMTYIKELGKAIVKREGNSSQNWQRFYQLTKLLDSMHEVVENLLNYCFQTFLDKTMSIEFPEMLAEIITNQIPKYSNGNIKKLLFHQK
Method in brief: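 Agonist-mode qHTS in HeLa cells stably expressing a glucocorticoid-response-element beta-lactamase reporter. Fluorescence intensity read with FRET substrate (2 h, room temperature) after 18 h compound treatment at 37 C.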

[16] = target: Glucocorticoid receptor (Homo sapiens) (UniProt P04150); test: qHTS assay to identify small molecule antagonists of the glucocorticoid receptor (GR) signaling pathway (AID 720692; active = well fitted inhibition curve with a large enough effect in the signal ratio in the repeat runs, not every such curve was filed as active; the % refers to the signal ratio; also: potency is read from the fitted curve at half-maximal effect)
Method in brief: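 Inhibition of dexamethasone-driven (5 nM final) beta-lactamase expression was measured in GRE-reporter HeLa cells over 18 h at 37C. Fluorescence was read after 2 h with the B/G FRET substrate at room temperature.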

[17] = qHTS assay for small molecule disruptors of the mitochondrial membrane potential - cell viability (AID 720634; calls by dose curve;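 also: human HepG2 liver cancer cells; series mostly up to about 83 µM; nearly all actives have a fitted effect of over 20% in size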)
Method in brief: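 Cytotoxicity was quantified from ATP content by CellTiter-Glo luminescence in the same wells as the MMP dye read-out. HepG2 (2,000 cells/well) were plated overnight and exposed to compounds for 1 hr at 37 C.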

[18] = qHTS assay to test for compound auto fluorescence at 535 nm (green) in HEK293 cell free culture (AID 720682)
Method in brief: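 Each library compound, or DMSO control, is added by pintool to medium alone, comprising DMEM and 10% FBS. Emission at 535 nm following 485 nm excitation is quantified against fluorescein.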

[19] = qHTS assay for small molecule disruptors of the mitochondrial membrane potential (AID 720635); also: potency is read from the fitted curve at half-maximal effect
Method in brief: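 HepG2 cells (2,000/well) attached overnight at 37C, then took compound for 1 hr at 37C, 5% CO2. Mito-MPS dye was added for 30 min; fluorescence was read at 490/535 nm (monomers) and 540/590 nm (aggregates).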

SMILES | Potency [1] | Potency [2] | Potency [3] | outcome [4] | outcome [5] | outcome [6] | outcome [7] | outcome [8] | outcome [9] | outcome [10] | outcome [11] | outcome [12] | outcome [13] | outcome [14] | outcome [15] | Potency [16] | Potency [17] | outcome [18] | Potency [19]
COC(=O)C(C)Oc1ccc(Oc2ccc(Cl)cc2Cl)cc1 (centres undefined) | inactive | inactive | inactive | inactive | inactive | inactive | inactive | inactive | inactive | inactive | inactive | inactive | inactive | inactive | inactive | – | – | – | –
CCC#N | inactive | inactive | inactive | – | inactive | inactive | inactive | inactive | inactive | inactive | inactive | inactive | inactive | inactive | inactive | inactive | – | – | –
CCCCOP(=O)(O)OCCCC | inactive | – | inactive | – | inactive | inactive | inactive | inactive | inactive | – | inactive | inactive | inactive | inactive | inactive | inactive | inactive | inactive | –
CCCSP(=S)(OCC)Oc1ccc(Cl)cc1Cl (centres undefined) | inactive | – | inactive | – | inactive | inactive | inactive | inactive | inactive | inactive | inactive | inactive | inactive | – | – | inactive | – | – | –
CC1CN1P(=O)(N1CC1C)N1CC1C (centres undefined) | inactive | – | inactive | – | inactive | inactive | inactive | inactive | inactive | – | inactive | inactive | inactive | – | – | – | – | inactive | –
COc1cc(OC)nc(NC(=O)NS(=O)(=O)c2ncccc2OCC(F)(F)F)n1 | inactive | inactive | – | – | inactive | inactive | inactive | inactive | inactive | inactive | inactive | inactive | inactive | inactive | inactive | – | inactive | inactive | –
COP(=S)(OC)Oc1c(Cl)cc(C)cc1Cl | inactive | inactive | – | inactive | inactive | inactive | inactive | inactive | inactive | inactive | inactive | inactive | inactive | – | inactive | inactive | – | inactive | 24.3 µM (active)
O=C(O)c1cccc(Cl)c1 | inactive | inactive | inactive | inactive | inactive | inactive | inactive | inactive | – | inactive | inactive | inactive | inactive | inactive | – | – | – | inactive | –
CNC(=O)N(C)c1nc2ccccc2s1 | – | – | inactive | inactive | inactive | inactive | inactive | inactive | – | inactive | inactive | inactive | inactive | – | – | – | inactive | inactive | inactive
C(CCOCC1CO1)COCC1CO1 (centres undefined) | – | inactive | inactive | inactive | inactive | inactive | inactive | inactive | inactive | inactive | – | inactive | inactive | – | inactive | – | – | inactive | inactive
CCSC(=O)N(CC)C1CCCCC1 | inactive | inactive | – | – | inactive | inactive | inactive | inactive | inactive | inactive | inactive | inactive | inactive | inactive | inactive | – | inactive | inactive | –
O=[N+]([O-])c1cccc2c([N+](=O)[O-])cccc12 | inactive | – | inactive | inactive | inactive | inactive | inactive | inactive | inactive | inactive | – | inactive | inactive | inactive | – | inactive | inactive | inactive | –
Nc1n[nH]c(N)n1 | inactive | inactive | – | inactive | inactive | inactive | inactive | inactive | inactive | inactive | inactive | inactive | inactive | inactive | inactive | inactive | inactive | – | –
C[C@]12CC[C@H]3[C@@H](CC=C4C[C@@H](O)CC[C@@]43C)[C@@H]1CC[C@@H]2O | – | inactive | inactive | inactive | inactive | inactive | inactive | inactive | inactive | inactive | inactive | inactive | inactive | inactive | – | 6.01 µM (active) | – | inactive | –
CNC(=O)Oc1cccc(C(C)C)c1 | – | – | inactive | inactive | inactive | inactive | inactive | inactive | inactive | – | inactive | inactive | inactive | – | – | inactive | inactive | inactive | –
